This is a sample that favours compounds with a hit; in the whole collection about 6.6% have one here.
Beta cell apopt – inhibitors of cytokine-induced beta cell apoptosis, primary screen, luminescence; hit rate 0.8% among 300,000; AID 435005, 2010; INS-1E cytokine-induced death, ATP luminescence, 48 h; percent of positive-control rescue, neutral wells zero; protection from apoptosis, % (test concentration not listed);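 active = Every replicate reaches about 75%, or at least half do and their mean reaches it too, limit read from the data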;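 note: 0% = cytokine-treated negative control wells and 100% = positive control rescue; higher means more ATP so stronger rescue from cytokine killing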
GRIN3A LBD mod – binders of NR3A ligand-binding domain, primary screen, biophysical, differential scanning fluorimetry, uHTS; Tm shift relative to glycine control, % at 25 µM; NR3A LBD differential scanning fluorimetry, Tm shift; 0% = protein alone, 100% = glycine-bound protein; hit rate 2.5% among 340,000;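 active = melting temperature shift of at least 10% of the positive control shift, at one fixed dose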
Mdm2-MdmX inh – inhibitors of human Mdm2-MdmX association, primary screen, cell-based, luminescence, split luciferase, SaOS-2, uHTS | inhibition, % at 8 µM | hit rate 3% among 330,000 | SaOS-2 split-luciferase Mdm2/MdmX complementation | Protein Mdm4 (Homo sapiens) + E3 ubiquitin-protein ligase Mdm2 (Homo sapiens), …;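 active = inhibition of at least 50% at 8 µM in the primary screen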
Target sequence (O15151 whole entry, looked up): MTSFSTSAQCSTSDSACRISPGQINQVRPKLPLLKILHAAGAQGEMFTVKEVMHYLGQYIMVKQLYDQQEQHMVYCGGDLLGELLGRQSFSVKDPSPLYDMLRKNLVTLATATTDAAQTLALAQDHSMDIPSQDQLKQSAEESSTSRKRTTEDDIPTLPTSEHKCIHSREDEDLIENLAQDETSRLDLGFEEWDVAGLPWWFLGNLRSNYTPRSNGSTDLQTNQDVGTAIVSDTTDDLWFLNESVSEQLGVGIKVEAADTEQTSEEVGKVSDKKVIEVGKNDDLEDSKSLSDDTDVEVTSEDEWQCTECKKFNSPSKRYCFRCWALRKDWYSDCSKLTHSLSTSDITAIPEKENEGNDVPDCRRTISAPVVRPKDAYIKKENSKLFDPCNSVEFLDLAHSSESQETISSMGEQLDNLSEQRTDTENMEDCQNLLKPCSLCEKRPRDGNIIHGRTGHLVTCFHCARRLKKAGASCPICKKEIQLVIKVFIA
Target sequence (Q00987 whole entry, looked up): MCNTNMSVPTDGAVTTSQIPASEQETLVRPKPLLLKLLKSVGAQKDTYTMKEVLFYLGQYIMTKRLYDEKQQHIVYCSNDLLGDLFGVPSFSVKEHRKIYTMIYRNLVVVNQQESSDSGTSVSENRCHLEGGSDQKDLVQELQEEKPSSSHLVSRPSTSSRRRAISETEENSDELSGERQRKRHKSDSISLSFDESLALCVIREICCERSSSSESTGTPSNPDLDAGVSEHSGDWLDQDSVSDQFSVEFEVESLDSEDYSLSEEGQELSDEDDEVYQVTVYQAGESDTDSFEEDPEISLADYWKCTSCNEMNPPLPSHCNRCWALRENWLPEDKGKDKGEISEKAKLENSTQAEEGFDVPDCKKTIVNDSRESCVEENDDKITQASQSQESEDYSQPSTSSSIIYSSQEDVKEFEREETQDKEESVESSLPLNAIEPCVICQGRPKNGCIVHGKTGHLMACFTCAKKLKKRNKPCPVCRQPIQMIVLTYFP
MPTP inh – mitochondrial permeability transition pore inhibitors, primary screen, biochemical, isolated mouse mitochondria, absorbance; Ca2+ swelling absorbance, 30 min; inhibition, % at 10 µM; hit rate 1.4% among 360,000; AID 602449, 2012;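 active = inhibition of 50% or more, scaled per plate between neutral and stimulator controls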;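 note: 0% = DMSO wells given calcium and 100% = 1 mM EGTA wells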
Gli-Sufu block – Gli-Sufu pathway antagonists, primary screen, luciferase luminescence, Sufu-KO-LIGHT cells, uHTS | inhibition, % at 5 µM | AID 588413, 2011 | hit rate 0.74% among 340,000 | Sufu-KO-LIGHT fibroblasts, Gli luciferase reporter luminescence;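 active = inhibition above about 55%, limit read from the data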;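 note: 0% = DMSO-treated cells and 100% = wells with medium but no cells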
CSC inhib – cancer stem cell viability inhibitors, primary screen, luminescence; cancer stem cell-like cells viability; inhibition, % at 7.5 µM; hit rate 1.1% among 300,000; AID 2717, 2010; in the data active = inhibition above about 75%; tested in HMLE shEcad cells
Mdm2 MdmX conf – Mdm2-MdmX complex disruptors, retested hits, confirmation, luminescence, single concentration; shares compounds with Mdm2-MdmX inh; Mdm2-MdmX binding, luminescent assay; inhibition, % at 8 µM; hit rate 55% among 10,000; AID 489028, 2010; in the data active = inhibition above about 40%
FLuc counter – full-length luciferase signal inhibition, confirmation, counter-screen for Mdm2/MdmX interaction inhibitor project, cell-based, single concentration, SaOS-2; shares compounds with Mdm2-MdmX inh; SaOS-2 full-length luciferase counterscreen, luminescence; inhibition, % at 8 µM; hit rate 77% among 6,200; AID 504607, 2011;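 active = mean inhibition at 8 µM reaching about 37%, which flags the compound as non-specific, limit read from the data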;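 note: p53-null SaOS-2 cells with luciferase driven by a doxycycline-inducible promoter; compound on cells about two nights before reading with doxycycline added after day one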
An asterisk follows results filed as active; . = no result given.

SMILES | Beta cell apopt | GRIN3A LBD mod | Mdm2-MdmX inh | MPTP inh | Gli-Sufu block | CSC inhib | Mdm2 MdmX conf | FLuc counter
CCOc1ccc(N(CC(=O)Nc2ccccc2C)S(=O)(=O)c2c(C)noc2C)cc1 | . | 0.1 | 55.6* | -0.4 | -2.5 | 65.0 | 57.4* | 57.4*
Nc1nc(-c2ccccc2)cc(-c2ccccc2O)n1 | -18.9 | -4.5 | 80.3* | 1.7 | 42.2 | 22.9 | 28.1 | .
CN(C)c1ccc(/C=C/c2nc3ccccc3s2)cc1 | 18.6 | 10.9* | 64.1* | 1.0 | 21.7 | 54.5 | -41.6 | .
Cc1[nH]c2ccccc2c1C(c1ccccn1)N1CCC(C)CC1 (stereo not given) | -8.4 | -6.9 | 50.7* | -0.6 | . | -6.7 | -0.2 | .
CC1CCCC(NC(=O)COC(=O)CCC2CCCC2)C1C (stereo not given) | 2.8 | 1.0 | 2.7 | 1.2 | 3.2 | -0.1 | . | .
CC(C)Cn1c(N)c(C(=O)CSc2cc(Cl)ccc2Cl)c(=O)n(C)c1=O | 23.7 | . | 68.8* | . | . | 36.9 | -2.3 | .
COc1ccc(O)c(/C=N/Nc2nc(Nc3ccccc3)nc(-n3nc(C)cc3C)n2)c1 | 96.0* | 8.1 | 75.1* | -1.5 | 16.2 | 92.4* | 43.8* | 83.8*
CC(C)c1ccc(OCC(O)CNC(C)c2ccccc2)cc1 (stereo not given) | 14.9 | -2.3 | 52.0* | 2.2 | 24.1 | 29.6 | 23.0 | .
COc1ccc(/C=N/Nc2nc3ccccc3[nH]2)cc1OC | 20.6 | -7.9 | -12.9 | 0.2 | 2.0 | 4.3 | . | .
Cc1ccccc1NCc1ccc(O)c2ncccc12 | . | -7.2 | 83.9* | 3.2 | 1.9 | -7.4 | 76.0* | 41.3*
Oc1ccc2ccccc2c1N=Nc1ccccn1 | 94.6* | 4.1 | 63.4* | 2.9 | 54.9 | 105.2* | 74.1* | 28.0
S=C(NCCc1ccccc1)Nc1ccccc1Cl | -2.7 | 1.0 | 23.3 | 0.6 | -9.4 | 5.2 | . | .
COc1ccc(C(=O)N2CCC2(C)C(=O)NC(C)C)c(OC)c1 (stereo not given) | . | . | . | -2.2 | . | . | . | .
C/C(=N\NC(=O)COc1ccccc1-c1ccccc1)c1ccc(O)cc1O | 80.8* | 4.4 | 64.0* | 36.6 | 4.7 | 37.4 | 46.6* | 37.2*
Oc1c(N=NC(=S)Nc2ccccc2F)c2ccccc2n1Cc1ccccc1 | 40.7 | -22.3 | 41.1 | -0.4 | 21.0 | . | . | .
CCCNC(=O)C1(C)CCN(C(=O)c2c(F)ccc(C)c2F)C1 (stereo not given) | . | . | . | -0.6 | . | . | . | .
Cc1ccc(S(=O)(=O)N2CCCCC2)cc1NC(=O)CSc1ncccn1 | -3.9 | -0.4 | 5.9 | -0.5 | -26.1 | -12.6 | . | .
C=C(C)COc1ccc(-c2ncnc(C(F)(F)F)c2-c2ccc(OC)cc2)c(O)c1 | 16.7 | -1.0 | 40.0 | 1.4 | -8.2 | 24.5 | . | .
COc1ccc(OC)c(CCNC(=O)c2ccc3c(c2)N(Cc2ccccc2)CCS3)c1 | -0.2 | 0.4 | 29.2 | 1.4 | 14.6 | 29.6 | . | .
COCCCN(Cc1cc(OC)c(OC)c(OC)c1)C(=S)Nc1cccc(SC)c1 | . | . | . | -0.4 | . | . | . | .
CCCOc1ccc(N/C=C/C(=O)c2cc(OC)c(OC)c(OC)c2)cc1 | 0.2 | -23.6 | 24.9 | 1.8 | 1.8 | 22.8 | . | .
O=S(=O)(c1ccc(Br)cc1F)N1CCCCC1CCO (stereo not given) | . | 0.2 | . | -1.8 | -1.8 | . | . | .
Brc1ccc(-c2nnc3ccc(N4CCN(c5ccccc5)CC4)nn23)cc1 | -5.5 | -0.8 | 100.0* | 4.3 | -4.5 | -2.4 | 44.8* | 76.8*
COc1ccc(C(=O)Nc2c(N)nc(SCC(=O)c3ccccc3)[nH]c2=O)cc1 | 2.5 | 0.2 | 17.4 | -0.7 | -4.6 | -1.3 | . | .
Cc1cc(-c2ccccc2)n(-c2ccccc2)n1 | 0.6 | 0.0 | -4.9 | 3.2 | -34.1 | -10.4 | . | .
SMILES | Beta cell apopt | GRIN3A LBD mod | Mdm2-MdmX inh | MPTP inh | Gli-Sufu block | CSC inhib | Mdm2 MdmX conf | FLuc counter
Cc1ccc2[nH]c(=O)c(C3C(C#N)=C(N)Oc4c3ccc3cccnc43)cc2c1 (stereo not given) | 91.4* | -1.3 | 56.5* | 0.6 | 18.8 | 7.2 | 41.6* | 43.5*
COc1cc(NC(=O)CN2CCN(S(=O)(=O)/C=C/c3ccccc3)CC2)cc(OC)c1OC | -3.6 | -3.0 | 7.0 | -1.0 | -3.1 | -2.4 | . | .
COc1ccc(NS(=O)(=O)c2cc(OC)ccc2NC(=O)c2cc(C)oc2C)cc1 | 10.2 | 1.2 | 51.5* | -3.5 | 2.1 | 56.6 | 60.6* | 48.5*
COc1ccc(-c2nnc(Sc3nc4ccccc4o3)c3ccccc23)cc1 | -3.0 | 0.3 | 66.2* | 3.7 | 9.9 | 41.8 | 42.3* | 67.9*
Cc1cc(N/N=C/c2ccccc2O)nc(-c2ccccc2O)n1 | 69.3 | 24.6* | 72.1* | 6.3 | 36.3 | 54.3 | 72.2* | 46.4*
Cc1cc(C)cc(Nc2nc(-c3ccc(S(=O)(=O)N4CCCC4)cc3)cs2)c1 | 5.1 | 4.2 | 59.3* | 9.2 | -1.9 | 15.1 | 58.5* | 42.0*
CCc1nnc(N/N=C/c2cc(Br)c(O)cc2O)n1N | -3.8 | -2.3 | -5.2 | 0.5 | 5.3 | -4.1 | . | .
CC(=O)O[C@@H]1[C@@H](O)[C@@H](O)[C@H](Oc2c(-c3ccc(O)cc3)oc3c(CC=C(C)C)c(O)cc(O)c3c2=O)O[C@H]1C | -2.6 | 3.4 | 36.3 | . | 5.7 | 1.1 | . | .
Cc1ccsc1CNC(=O)c1c(-c2ccccc2)noc1C | -2.3 | 1.5 | 2.5 | 0.8 | 6.0 | -7.5 | . | .
O=c1cc(-c2c(F)c(F)c(F)c(F)c2F)oc2ccccc12 | 4.5 | 0.1 | 96.1* | -0.5 | 5.8 | 27.1 | 10.3 | .
Cc1nc(N)c(C#N)c(-c2cccnc2)c1-c1ccccc1 | -10.8 | 0.0 | 56.4* | -0.8 | -6.3 | -2.7 | 41.9* | 55.6*
O=C(NCCCCNC(=O)c1ccccc1Br)c1ccccc1Br | . | 4.6 | 13.9 | -1.0 | -5.0 | -5.8 | . | .
CCN(CC)CCNC(=O)CCc1c(C)nc2c(c(C)nn2-c2ccc(C)cc2)c1C | -3.1 | -1.0 | 61.3* | 2.1 | 22.2 | 23.7 | 32.1 | .
Cc1ccn2c(NC3CCCCC3)c(-c3cccc(SC4CCCCC4)c3)nc2c1 | 7.0 | -9.9 | 91.4* | 13.9 | 4.0 | 99.9* | 0.1 | .
CC(=O)n1cc(N(C(=O)CCl)c2ccc(Cl)cc2)c2ccccc21 | 0.7 | 0.9 | 98.6* | 0.6 | 3.9 | 29.9 | 100.0* | 8.4
O=C(c1cccc(S(=O)(=O)N2CCc3ccccc32)c1)N1CCN(c2ccccn2)CC1 | 7.9 | 0.4 | 84.7* | -0.2 | 19.6 | -14.2 | 83.8* | 38.9*

Assay outcomes: PubChem BioAssay, several laboratories
